PubChem BioAssay
Activity calls are given as the source filed them.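 The calls were made as follows, unless noted: active = normalized viability below 100% at a tested concentration; inactive = the rest.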

Legend:
[1] = ovarian cancer cell viability with rucaparib, profiling panel, oncology-focused library, rucaparib conditional (AID 1508598); settings: patient-derived ovarian cancer cells, CellTiter-Glo viability, 144 h, stronger effect = lower value
[2] = kinase inhibitors against Plasmodium liver-stage infection, cell-based, known kinase inhibitor set, luminescence, hepatoma host viability (AID 624392; call rule not given here;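 also: infected cells incubated roughly two days before readout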); settings: Plasmodium liver stage in hepatoma cells, luciferase luminescence, concentration not given here; liver cell % of control: measured here: host liver cell viability; parasite % of control: stronger effect = lower value
[3] = modulators of glucocorticoid suppression of NF-kB, cell-based, luciferase, IL-1B stimulus, dexamethasone (AID 624486; call rule not given here;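 as to percent of negative control (+Dex): 100% = mean signal of vehicle control wells on the plate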); settings: NF-kB luciferase reporter, IL-1B + dexamethasone, luminescence; percent of negative control (+Dex): actives lie on both sides, concentration not given here; z-score: measured here: IL-1B alone, no Dex
[4] = kinase inhibitors altering Pseudomonas killing of worms, whole organism (AID 651566; call rule not given here;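 also: tested at 14 µM; sign flipped so higher z means a lower ratio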); settings: C. elegans killed by P. aeruginosa, survival ratio
[5] = activators of macrophage pro-inflammatory response, cell-based, murine, luminescence (AID 652131; call rule not given here); settings: murine macrophage pro-inflammatory reporter, stronger effect = higher value
[6] = survival rescue of mitochondrial mutant cells in low glucose, primary screen, MELAS cybrids, Rieske KO mouse fibroblasts, CellTiter-Glo (AID 1508586;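 active = mean z-score across replicates of 1.96 or higher in either the MELAS or the Rieske mutant cell line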;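 also: z relative to plate mean and SD of compound and empty wells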)
[7] = viability rescue of complex I mutant cybrids, primary screen, cell-based, galactose medium, ATP luminescence (AID 1645843;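 active = z-score of at least 1.8 in each of two replicates, scored against plate mean and spread of sample wells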;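 also: positive z means more ATP and so rescue of galactose-driven cybrid death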); settings: complex I mutant cybrid cells, 72 h, stronger effect = higher value
[8] = at 0.000305 µM, OCI-C5x cells, with rucaparib 10 µM, 100% = cells with rucaparib alone
[9] = at 0.000305 µM, OCI-C5x cells, without rucaparib
[10] = at 0.000305 µM, OCI-P5x cells, with rucaparib 20 µM, 100% = cells with rucaparib alone
[11] = at 0.000305 µM, OCI-P5x cells, without rucaparib
[12] = at 0.00122 µM, OCI-C5x cells, with rucaparib 10 µM, 100% = cells with rucaparib alone
[13] = at 0.00122 µM, OCI-C5x cells, without rucaparib
[14] = at 0.00122 µM, OCI-P5x cells, with rucaparib 20 µM, 100% = cells with rucaparib alone
[15] = at 0.00122 µM, OCI-P5x cells, without rucaparib
[16] = at 0.00488 µM, OCI-C5x cells, with rucaparib 10 µM, 100% = cells with rucaparib alone
[17] = at 0.00488 µM, OCI-C5x cells, without rucaparib
[18] = at 0.00488 µM, OCI-P5x cells, with rucaparib 20 µM, 100% = cells with rucaparib alone
[19] = at 0.00488 µM, OCI-P5x cells, without rucaparib
[20] = at 0.0195 µM, OCI-C5x cells, with rucaparib 10 µM, 100% = cells with rucaparib alone
[21] = at 0.0195 µM, OCI-C5x cells, without rucaparib
[22] = at 0.0195 µM, OCI-P5x cells, with rucaparib 20 µM, 100% = cells with rucaparib alone
[23] = at 0.0195 µM, OCI-P5x cells, without rucaparib
[24] = at 0.0781 µM, OCI-C5x cells, with rucaparib 10 µM, 100% = cells with rucaparib alone
[25] = at 0.0781 µM, OCI-C5x cells, without rucaparib
[26] = at 0.0781 µM, OCI-P5x cells, with rucaparib 20 µM, 100% = cells with rucaparib alone
[27] = at 0.0781 µM, OCI-P5x cells, without rucaparib
[28] = at 0.313 µM, OCI-C5x cells, with rucaparib 10 µM, 100% = cells with rucaparib alone
[29] = at 0.313 µM, OCI-C5x cells, without rucaparib
[30] = at 0.313 µM, OCI-P5x cells, with rucaparib 20 µM, 100% = cells with rucaparib alone
[31] = at 0.313 µM, OCI-P5x cells, without rucaparib
[32] = at 1.25 µM, OCI-C5x cells, with rucaparib 10 µM, 100% = cells with rucaparib alone
[33] = at 1.25 µM, OCI-C5x cells, without rucaparib
[34] = at 1.25 µM, OCI-P5x cells, with rucaparib 20 µM, 100% = cells with rucaparib alone
[35] = at 1.25 µM, OCI-P5x cells, without rucaparib
[36] = at 5 µM, OCI-C5x cells, with rucaparib 10 µM, 100% = cells with rucaparib alone
[37] = at 5 µM, OCI-C5x cells, without rucaparib
[38] = at 5 µM, OCI-P5x cells, with rucaparib 20 µM, 100% = cells with rucaparib alone
[39] = at 5 µM, OCI-P5x cells, without rucaparib
[40] = MELAS cybrid survival, CellTiter-Glo 48 h, stronger effect = higher value
[41] = Rieske KO mouse fibroblast survival, CellTiter-Glo 72 h

COc1cc(=C2C=c3ccccc3=N2)[nH]/c1=C\c1[nH]c(C)cc1C
active: viability [1, 10] 81.8% | viability [1, 11] 30.2% | viability [1, 14] 69.4% | viability [1, 15] 19.5% | viability [1, 19] 97.2% | viability [1, 22] 98.9% | viability [1, 23] 97.5% | viability [1, 25] 79.1% | viability [1, 26] 29.2% | viability [1, 27] 77.3% | viability [1, 29] 93.7% | viability [1, 30] 13.2% | viability [1, 31] 18.4% | viability [1, 32] 89.4% | viability [1, 33] 91.7% | viability [1, 34] 10.1% | viability [1, 35] 22% | viability [1, 36] 37.7% | viability [1, 37] 21.3% | viability [1, 38] 1.33% | viability [1, 39] 3.6%
inactive: viability [1, 8] 118% | viability [1, 9] 122% | viability [1, 12] 127% | viability [1, 13] 124% | viability [1, 16] 132% | viability [1, 17] 114% | viability [1, 18] 105% | viability [1, 20] 115% | viability [1, 21] 115% | viability [1, 24] 110% | viability [1, 28] 131%

COc1cccc(Nc2nccc(-c3cnn4ncccc34)n2)c1
active: percent of negative control (+Dex) [3] 3%
-9.21: z-score [3]
85.6%: liver cell % of control [2]
1.18: z-score [6, 41]
inactive: parasite % of control [2] 13.4% | z-score [4] 0.695 | z-score [5] -1.68 | z-score [6, 40] 0.875

C=C1/C(=C/C=C2\CCC[C@@]3(C)[C@H]2CC[C@H]3[C@H](C)/C=C/[C@@H](C)C(C)C)C[C@H](O)C[C@@H]1O
inactive: viability [1, 10] 101% | viability [1, 11] 100% | viability [1, 14] 105% | viability [1, 17] 104% | viability [1, 18] 105% | viability [1, 19] 102% | viability [1, 20] 103% | viability [1, 21] 100% | viability [1, 22] 102% | viability [1, 23] 102% | viability [1, 25] 100% | viability [1, 26] 105% | viability [1, 27] 101% | viability [1, 30] 107% | viability [1, 31] 104% | viability [1, 32] 101% | viability [1, 33] 102% | viability [1, 35] 103% | viability [1, 36] 120% | viability [1, 37] 111% | viability [1, 38] 111% | viability [1, 39] 103%
active: viability [1, 8] 99.9% | viability [1, 9] 95% | viability [1, 12] 97.2% | viability [1, 13] 100% | viability [1, 15] 99.9% | viability [1, 16] 94% | viability [1, 24] 97.1% | viability [1, 28] 96.7% | viability [1, 29] 96.6% | viability [1, 34] 98.4%

NC(=O)c1cc(-c2ccc(F)cc2)cc(-c2ccncc2)c1N
inactive: parasite % of control [2] 93.1% | percent of negative control (+Dex) [3] 92.5% | z-score [4] 0.64 | z-score [5] -0.928 | z-score [6, 40] -0.833
0.27: z-score [3]
110%: liver cell % of control [2]
0.289: z-score [6, 41]

COc1ccc(C2=N[C@H](c3ccc(Cl)cc3)[C@@H](c3ccc(Cl)cc3)N2C(=O)N2CCNC(=O)C2)c(OC(C)C)c1
active: viability [1, 10] 88.9% | viability [1, 11] 86.6% | viability [1, 14] 93.4% | viability [1, 15] 85.3% | viability [1, 18] 95.4% | viability [1, 19] 90.1% | viability [1, 22] 96.3% | viability [1, 23] 86.4% | viability [1, 26] 86.1% | viability [1, 27] 78.2% | viability [1, 30] 64.3% | viability [1, 31] 56.8% | viability [1, 34] 98.1% | viability [1, 35] 98% | viability [1, 38] 94.1% | viability [1, 39] 98.2%
inactive: viability [1, 8] 112% | viability [1, 9] 103% | viability [1, 12] 118% | viability [1, 13] 101% | viability [1, 16] 130% | viability [1, 17] 112% | viability [1, 20] 127% | viability [1, 21] 105% | viability [1, 24] 120% | viability [1, 25] 111% | viability [1, 28] 111% | viability [1, 29] 107% | viability [1, 32] 114% | viability [1, 33] 102% | viability [1, 36] 182% | viability [1, 37] 137%

CCn1nc(C(=O)N2CCCC2)c2c1CCC(NCCC1=CCCCC1)C2 (stereo not given)
inactive: z-score [6, 40] 1.1 | z-score [7] -1.23
-0.76: z-score [6, 41]

CC(C)NS(=O)(=O)c1cc(NCc2cnn(C)c2)cc(C(=O)NCc2cn3ccccc3n2)c1
inactive: z-score [6, 40] -0.615 | z-score [7] 1.27
-0.511: z-score [6, 41]

COc1cccc2c1C(=O)c1c(O)c3c(c(O)c1C2=O)C[C@@](O)(C(=O)CO)C[C@H]3O[C@H]1C[C@H](N)[C@H](O)[C@H](C)O1
inactive: viability [1, 8] 127% | viability [1, 9] 120% | viability [1, 10] 109% | viability [1, 11] 109% | viability [1, 12] 111% | viability [1, 13] 111% | viability [1, 14] 110% | viability [1, 15] 106% | viability [1, 16] 118% | viability [1, 17] 117% | viability [1, 18] 104% | viability [1, 19] 108% | viability [1, 20] 130% | viability [1, 21] 110% | viability [1, 22] 103% | viability [1, 23] 106% | viability [1, 24] 115% | viability [1, 25] 103% | viability [1, 28] 164% | viability [1, 29] 125%
active: viability [1, 26] 97.4% | viability [1, 27] 82% | viability [1, 30] 58.8% | viability [1, 31] 32.7% | viability [1, 32] 50% | viability [1, 33] 16.5% | viability [1, 34] 10.3% | viability [1, 35] 13.8% | viability [1, 36] 4.6% | viability [1, 37] 1.33% | viability [1, 38] 5.65% | viability [1, 39] 8.22%
